Active and inactive are the calls of the source.

The test system of assay [1] is Human papillomavirus type 1a protein E7 (residues 44-93). As to the kind of experiment: HPV1a E7 fragment binders on microarrays, primary screen, biochemical, small-molecule microarray, residues 44-93, 635 nm fluorescence (AID 1108).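 Also: E7 fragment applied at 1 µg/mL in TBST for 1 h at 4 C; score combines spot fluorescence with its signal to noise ratio.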 The conditions noted are these: small-molecule microarray binding, fluorescence 635 nm; higher = more signal.
Assay [2] is described as follows: modulators of HCV replicon luciferase signal, primary screen, HCV replication inhibitor project, Huh7 cells, luciferase reporter (AID 1109).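 Also: huh7 hepatoma cells harbouring a luciferase neomycin HCV replicon reporter; luciferase luminescence as measure of HCV replicon replication; test concentration not given here.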 The conditions noted are these: 48 h, higher = more signal. In general terms: In antiviral work, replicon cells carry a viral genome segment that copies itself.
Assay [3] concerns the target Left-right determination factor 2 (Homo sapiens) (UniProt O00292). As to the kind of experiment: LEFTY2 binders on small-molecule microarrays, primary screen, biochemical, small-molecule microarray, 635 nm fluorescence scan (AID 1110). The conditions noted are these: LEFTY2 binding, higher = more signal.
Assay [4] deals with Calmodulin-1 (Homo sapiens) (UniProt P0DP23). In words: CALM1 binders on microarrays, EGTA buffer, profiling panel, biochemical, small-molecule microarray, Cy5-labelled CALM1 (AID 1111).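 Also: labelled calmodulin applied in Tris saline Tween buffer holding calcium plus EGTA and DTT.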 The conditions noted are these: Cy5-CALM1 binding fluorescence, higher = more signal.
Assay [5] shares this target. In words: calcium-bound CALM1 binders on microarrays, profiling panel, artefact control for SMM control-protein annotation, biochemical, small-molecule microarray, Cy5-labelled CALM1, plus calcium (AID 1112).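 Also: score merges spot fluorescence with signal to noise from triplicate slides.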 The conditions noted are these: Cy5-CALM1 binding fluorescence, higher = more signal.
Assay [6] is described as follows: small-molecule microarray binders of probe aWnt5a, primary screen, biochemical, biotinylated probe, 635/667 nm fluorescence (AID 1113).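 Also: score merges 667 nm fluorescence intensity with signal-to-noise per printed feature.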 To be noted: higher = more signal.
Assay [7] in a line: small-molecule microarray binders of probe aShh, primary screen, biochemical, biotinylated probe, 635/667 nm fluorescence (AID 1114).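 Also: probe is biotin-labelled aShh protein from a stem cell growth factor screen; measures binding of labelled protein to compounds printed on the slide; score merges feature fluorescence at 667 nm with signal-to-noise.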 The conditions noted are these: higher = more signal.
Assay [8] in a line: small-molecule microarray binders of probe aNog, primary screen, biochemical, biotinylated probe, 635/667 nm fluorescence (AID 1115).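 Also: probe is biotinylated aNog protein used at 0.15 µg/mL for 1 h at 4 C; z-score combines 667 nm fluorescence of each spot with its signal to noise.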 The conditions noted are these: higher = more signal.
Assay [9] deals with Torsin-1A-interacting protein 1 (Homo sapiens) (UniProt Q5JTV8). As to the kind of experiment: LAP1 binders from COS7 cell lysate, primary screen, small-molecule microarray, 635/667 nm fluorescence (AID 1116). The conditions noted are these: COS7-hLAP1 lysate binding, 635 nm fluorescence, higher = more signal.
Sequence of Torsin-1A-interacting protein 1 (Homo sapiens) (Q5JTV8 whole entry, looked up): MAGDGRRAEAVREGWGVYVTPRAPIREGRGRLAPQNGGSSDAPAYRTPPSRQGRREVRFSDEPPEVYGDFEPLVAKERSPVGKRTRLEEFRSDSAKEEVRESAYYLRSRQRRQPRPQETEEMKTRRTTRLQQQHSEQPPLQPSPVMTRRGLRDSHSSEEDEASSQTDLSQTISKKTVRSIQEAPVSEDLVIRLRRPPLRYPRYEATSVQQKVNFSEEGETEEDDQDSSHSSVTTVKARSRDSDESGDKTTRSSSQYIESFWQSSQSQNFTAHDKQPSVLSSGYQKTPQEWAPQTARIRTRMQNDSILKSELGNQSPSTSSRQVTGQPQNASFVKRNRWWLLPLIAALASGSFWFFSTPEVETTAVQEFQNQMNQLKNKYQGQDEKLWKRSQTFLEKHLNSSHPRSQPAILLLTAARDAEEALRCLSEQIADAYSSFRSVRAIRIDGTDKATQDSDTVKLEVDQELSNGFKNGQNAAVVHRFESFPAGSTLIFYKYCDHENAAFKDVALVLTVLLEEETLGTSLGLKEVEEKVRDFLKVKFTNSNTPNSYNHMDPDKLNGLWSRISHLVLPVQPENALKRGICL
The target in assay [10] is Alpha-bungarotoxin (Bungarus multicinctus) (UniProt P60615). As to the kind of experiment: alpha-bungarotoxin binders on microarray, profiling panel, artefact control for SMM control protein annotation, biochemical, small-molecule microarray, Alexa647 label, 635/667 nm fluorescence (AID 1117). To be noted: alpha-BTX-A647 binding fluorescence, higher = more signal.
Sequence of Alpha-bungarotoxin (Bungarus multicinctus) (P60615 whole entry, looked up): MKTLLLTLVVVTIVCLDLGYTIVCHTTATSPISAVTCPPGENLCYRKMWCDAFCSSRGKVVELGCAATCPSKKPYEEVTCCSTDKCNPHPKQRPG
Another assay concerns the target Albumin (Bos taurus) (UniProt P02769). As to the kind of experiment: bovine serum albumin binders on microarray, profiling panel, artefact control for SMM control protein annotation, biochemical, small-molecule microarray, Alexa647 label, 635/667 nm fluorescence (AID 1118).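 Also: score merges 667 nm emission intensity and signal-to-noise per printed compound spot.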 To be noted: BSA-A647 binding, fluorescence 635 nm, higher = more signal.
The nature of assay [11]: small-molecule microarray binders of probe aXIP, primary screen, biochemical, NeuroSMM set, 635/667 nm fluorescence (AID 1119).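 Also: probe is the protein aXip251-270 applied at 1 µg/mL to compound-printed slides; binding of probe to printed compounds measured as 667 nm fluorescence plus signal to noise.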 To be noted: higher = more signal, called active from +8 up or from −8 down.
The nature of assay [12]: small-molecule binders of probe aNOTCH3, primary screen, biochemical, small-molecule microarray, 635/667 nm fluorescence (AID 1120).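 Also: probe is a biotin-tagged antibody raised against NOTCH3 rather than NOTCH3 protein; score merges spot fluorescence near 667 nm with spot signal to noise.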 To be noted: higher = more signal.
A short description of assay [13]: small-molecule binders of probe aNOTCH2, primary screen, biochemical, small-molecule microarray, 635/667 nm fluorescence (AID 1121).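 Also: score merges feature fluorescence read at 667 nm with its signal to noise.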 The conditions noted are these: higher = more signal.
In assay [14] the target is Carbonic anhydrase 2 (Homo sapiens) (UniProt P00918). As to the kind of experiment: CAII small-molecule binders, profiling panel, biochemical, small-molecule microarray, Alexa647-labelled CAII (AID 1122). The conditions noted are these: CAII-A647 binding fluorescence, higher = more signal.
The nature of assay [15]: COS7 lysate on small-molecule microarray, probe aHis, 635 nm (AID 1123).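 Also: z-score combines 667nm fluorescence intensity with signal-to-noise per printed compound spot.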 To be noted: COS7 cell lysate, fluorescence, higher = more signal.
Assay [16] can be described thus: compound binding in COS7 lysate, probe aLAP1, primary screen, cell lysate, small-molecule microarray (AID 1124).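 Also: lysate comes from COS7 cells expressing LAP1 and is applied at 0.3 µg/mL; score merges spot fluorescence near 667 nm with signal-to-noise over triplicate slides.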 To be noted: probe aLAP1, fluorescence, higher = more signal.
A further assay concerns Sam68 (KHDRBS1). In words: Sam68 small-molecule binders, primary screen, biochemical, small-molecule microarray, 635 nm fluorescence (AID 1125).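 Also: score merges 667 nm channel intensity with signal to noise over triplicate slides.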 To be noted: small-molecule microarray binding, higher = more signal.
Assay [17] deals with Chordin-like protein 2 (CHRDL2). In words: CHRDL2 small-molecule binders, primary screen, biochemical, small-molecule microarray, 635 nm fluorescence (AID 1126).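 Also: printed compound slides probed with Chrdl2 protein at 4 µg/mL for 1 h at 4 C; score merges 667 nm emission intensity with signal to noise over three replicate slides.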 The conditions noted are these: small-molecule microarray binding, fluorescence 635 nm; higher = more signal.
Assay [18] concerns the target Concanavalin-A (Canavalia ensiformis) (UniProt P02866). As to the kind of experiment: ConA small-molecule binders, primary screen, artefact control for SMM control protein annotation, biochemical, small-molecule microarray, Alexa647 label, 635 nm (AID 1127).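 Also: z combines 667 nm emission intensity with signal-to-noise across three replicate slides.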 The conditions noted are these: ConA-A647 binding fluorescence, higher = more signal.

Sequence of Left-right determination factor 2 (Homo sapiens) (O00292 whole entry, looked up): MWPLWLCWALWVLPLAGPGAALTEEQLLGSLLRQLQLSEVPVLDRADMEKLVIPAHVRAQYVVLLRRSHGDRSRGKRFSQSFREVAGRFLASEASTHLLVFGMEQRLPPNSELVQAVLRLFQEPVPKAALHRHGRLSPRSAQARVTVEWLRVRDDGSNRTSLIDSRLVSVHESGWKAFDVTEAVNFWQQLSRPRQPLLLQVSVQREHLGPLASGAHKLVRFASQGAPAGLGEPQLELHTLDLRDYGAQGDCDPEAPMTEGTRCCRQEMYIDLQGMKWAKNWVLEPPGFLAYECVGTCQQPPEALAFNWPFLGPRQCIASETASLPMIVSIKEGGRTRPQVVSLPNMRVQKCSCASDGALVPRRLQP
Sequence of Concanavalin-A (Canavalia ensiformis) (P02866 whole entry, looked up): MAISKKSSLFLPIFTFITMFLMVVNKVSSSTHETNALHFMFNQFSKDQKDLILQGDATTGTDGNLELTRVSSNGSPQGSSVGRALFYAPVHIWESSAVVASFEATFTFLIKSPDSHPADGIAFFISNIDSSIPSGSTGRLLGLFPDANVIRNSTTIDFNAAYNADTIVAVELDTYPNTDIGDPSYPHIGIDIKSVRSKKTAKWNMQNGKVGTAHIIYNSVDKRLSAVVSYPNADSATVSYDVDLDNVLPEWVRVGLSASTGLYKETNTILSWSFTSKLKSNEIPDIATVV
Sequence of Albumin (Bos taurus) (P02769 whole entry, looked up): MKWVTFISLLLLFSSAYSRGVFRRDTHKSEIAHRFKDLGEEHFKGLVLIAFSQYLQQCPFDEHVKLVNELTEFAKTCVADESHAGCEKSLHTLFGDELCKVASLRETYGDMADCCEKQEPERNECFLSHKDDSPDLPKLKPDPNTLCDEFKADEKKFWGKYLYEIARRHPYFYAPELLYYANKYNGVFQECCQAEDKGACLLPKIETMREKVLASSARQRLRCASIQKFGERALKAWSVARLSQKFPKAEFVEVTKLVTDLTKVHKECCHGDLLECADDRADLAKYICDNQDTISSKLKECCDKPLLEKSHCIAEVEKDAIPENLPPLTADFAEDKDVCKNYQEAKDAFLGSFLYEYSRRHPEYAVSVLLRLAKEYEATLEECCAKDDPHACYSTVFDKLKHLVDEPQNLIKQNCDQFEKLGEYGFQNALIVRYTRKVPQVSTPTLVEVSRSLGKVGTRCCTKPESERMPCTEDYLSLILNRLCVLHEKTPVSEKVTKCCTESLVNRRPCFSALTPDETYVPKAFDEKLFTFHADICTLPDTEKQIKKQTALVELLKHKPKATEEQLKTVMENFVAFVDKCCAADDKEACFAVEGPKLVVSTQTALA

For the compound `C=CCOC(=O)[C@H]1[C@@H]2C(=O)O[C@@H](c3ccccc3)[C@@H](c3ccccc3)N2[C@@H](c2ccc(OCCOC(=O)[C@H]3C[C@H]4C(=O)N[C@@H](CCCC[N+](C)(C)C)C(=O)N4[C@H]3c3ccc(O)cc3)cc2)[C@]12C(=O)Nc1ccccc12`, the composite z-score was 0.411 in assay [1]; -0.196 in assay [3]; -0.217 in [4]; -0.687 in assay [5]; -0.148 in [6]; 0.0469 in assay [7]. Moreover, the composite z-score in assay [8] is -0.32; in assay [9], 0.569; in assay [10], 0.717; with Albumin (Bos taurus) it was -0.317; in assay [12], 0.0306; in [13], -0.14. In addition, the composite z-score in assay [14] came to 0.456; in assay [15], 0.776; in [16] it was 0.411; in the assay with Sam68 (KHDRBS1), 0.028; in assay [17], 0.518; in [18], 0.843. In addition, the z-score in assay [2] is -0.581. Further, the composite Z-score in assay [11] is 0.0338 (inactive).

On to `COc1ccc([Si](C)(C)[C@@H]2[C@@H](CCO)O[C@]3(C(=O)N(Cc4cccc(N(C=O)c5ccccc5)c4)c4ccccc43)[C@H]2C)cc1`, for which the composite z-score in assay [1] is -0.179; in assay [3] it was -0.223; in assay [4], 1.13; in [5], 1.09; in assay [6], -0.176; in assay [7], 0.0611. Besides, the composite z-score is -0.0002 in [8]; 0.494 in assay [9]; 0.956 in assay [10]; 0.492 in the assay with Albumin (Bos taurus); -0.0328 in [12]; -0.0876 in assay [13]. The composite z-score in [14] was 0.457; in [15], 0.46; in assay [16], -0.206; with Sam68 (KHDRBS1), 1.32; in [17], -0.179; in [18], 1.1. In [2], the z-score was -4.85. Moreover, in assay [11], the composite Z-score was 0.492 (inactive).

As for `CC(c1ccccc1)C(O)C1C=CC2C(=O)N(Cc3ccccc3)C(=O)C2N1n1cnnc1` (stereo not given), the composite z-score in assay [1] is 1.12; in [3], 0.202; in [4], -0.133; in assay [5], 0.13; in [6], 0.0657; in assay [7], 0.297. The composite z-score is 0.49 in assay [8]; 0.0111 in assay [9]; 0.512 in assay [10]; 0.405 with Albumin (Bos taurus); 0.178 in [12]; -0.046 in [13]. Further, the composite z-score in [14] was 0.415; in assay [15] it was 1.06; in assay [16] it was -0.0771; in the assay with Sam68 (KHDRBS1) it was 0.669; in assay [17] it was -0.226; in [18] it was 0.851. The z-score in assay [2] was -0.562. Also, the composite Z-score in [11] is 0.171 (inactive).

For the compound `O=C1C2C=CC(C(O)CCc3ccccc3)N(Nc3ccccc3)C2C(=O)N1c1ccccc1` (stereo not given), the composite z-score in assay [1] was 0.0852; in assay [3], -0.231; in assay [4], 2.65; in assay [5], 1.4; in assay [6], 0.0797; in [7], 0.382. The composite z-score in assay [8] stood at 1.11; in assay [9] it was 2.2; in assay [10] it was 3.09; with Albumin (Bos taurus), 0.861; in assay [12] it was 0.185; in [13] it was 0.0278. For the same compound, the composite z-score is 0.65 in assay [14]; 2.82 in assay [15]; 0.899 in assay [16]; 1.3 with Sam68 (KHDRBS1); -0.788 in [17]; 1.2 in assay [18]. This compound gave a z-score in [2] of 0.123. The composite Z-score in assay [11] was -0.107 (inactive).

Turning to `CC(C)NC(=O)[C@@H]1c2ccccc2C(=O)N(C2CCCCC2)[C@H]1c1ccc(CO)cc1`, the composite z-score is 1.13 in assay [1]; 0.0474 in [3]; 0.166 in [4]; 0.808 in assay [5]; 0.0279 in [6]; -0.195 in assay [7]. The composite z-score in assay [8] is 0.342; in assay [9] it was 0.416; in [10], 1.01; with Albumin (Bos taurus), -0.338; in assay [12] it was -0.0731; in assay [13], -0.0326. For the same compound, the composite z-score is 0.336 in assay [14]; 1.47 in [15]; -0.0044 in [16]; 0.77 with Sam68 (KHDRBS1); -0.329 in assay [17]; 0.661 in [18]. The z-score in [2] is -1.48. In addition, the composite Z-score in assay [11] was -0.101 (inactive).

Take `C=CCN1C(=O)[C@@]2(O[C@@H](CCO)[C@H]([Si](C)(C)c3ccc(OC)cc3)[C@H]2C)c2cc(NC(C)=O)ccc21`: the composite z-score was 0.128 in [1]; 1.45 in assay [3]; 0.793 in assay [4]; 0.509 in [5]; 0.0136 in assay [6]; -0.0769 in assay [7]. Also, the composite z-score was -0.234 in [8]; 1.14 in assay [9]; 0.71 in assay [10]; -0.0164 in the assay with Albumin (Bos taurus); 0.307 in [12]; -0.044 in [13]. Also, the composite z-score in assay [14] came to 0.366; in assay [15], 2.57; in assay [16], 0.423; in the assay with Sam68 (KHDRBS1) it was 1.33; in assay [17], 0.835; in [18], 0.915. For the same compound, the z-score in assay [2] was -3.7. Besides, in [11], the composite Z-score was 0.347 (inactive).

Values taken from PubChem BioAssay.
